NLRP3 yeast inh = inhibitors of NALP3 inflammasome in yeast; Yeast reconstituted NLRP3/ASC/caspase-1, beta-gal luminescence, 24 h; inhibition, % at 10 µM; 330,000 compounds, 0.39% hits; AID 2825;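 active = inhibition of 50% or more; inactive = inhibition below 50%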
NALP1 inh = inhibitors of NALP1 inflammasome in yeast. AID 2071. 280,000 compounds, 0.61% hits. S. cerevisiae NALP1/ASC/caspase-1 growth, X-gal OD620, 72 h. inhibition, % at 10 µM; in the data active = inhibition mostly above about 24%, no sharp cut-off; inactive = mostly below about 32%
TIM10 inh = inhibits growth of TIM10 yeast strain; inhibition, % at 10 µM; AID 463195; 330,000 compounds, 1.4% hits; S. cerevisiae TIM10 strain growth, BacTiter-Glo luminescence, 24 h;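 active = inhibition of 40% or more at the single tested concentration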;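 note: wild-type TIM10 isogenic control strain grown at permissive 25 °C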
tim23-1 inh = tim23-1 yeast growth inhibition. S. cerevisiae tim23-1 growth, BacTiter-Glo luminescence, 24 h. inhibition, % at 20 µM. 330,000 compounds, 1.3% hits. AID 463212;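 active = growth inhibition of the mutant yeast at or above 50%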;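 note: temperature-sensitive mutant grown at 25 °C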
tim10-1 inh = inhibits growth of tim10-1 mutant yeast; inhibition, % at 20 µM; 330,000 compounds, 2.2% hits; AID 463190; S. cerevisiae tim10-1 ts strain growth, BacTiter-Glo, 24 h;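 active = inhibition of at least 40%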;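 note: mutant grown at 25 °C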
tim10-1 conf = confirmation of tim10-1 mutant yeast growth inhibitors | inhibition, % at 20 µM | 7,400 compounds, 56% hits | shares compounds with tim10-1 inh | S. cerevisiae tim10-1 ts strain growth, BacTiter-Glo, 24 h;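 active = inhibition of yeast growth at or above a set limit in either of two repeat tests at 20 µM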;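 note: tim10-1 mutant grown at permissive 25 °C to find synthetic lethal compounds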
tim10 confirm = confirmation of TIM10 yeast growth inhibitors | AID 463215 | 4,600 compounds, 63% hits | shares compounds with TIM10 inh | inhibition, % at 10 µM | S. cerevisiae tim10 strain growth, BacTiter-Glo luminescence, 24 h;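 active = inhibition of yeast growth at or above a set limit in either of two replicates at 10 µM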; note: this counterscreen used the strain with wild-type TIM10
tim23-1 confirm = tim23-1 yeast growth inhibition, confirmed; 4,400 compounds, 83% hits; shares compounds with tim23-1 inh; S. cerevisiae tim23-1 growth, BacTiter-Glo luminescence, 24 h; AID 463218; inhibition, % at 20 µM;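 active = inhibition above about 39% in either of two replicate wells at 20 µM, limit read from the data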;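 note: temperature-sensitive tim23-1 mutant grown at 25 °C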
Of the large screens only hits and unclear results are named; the others gave an inactive call (follow-up assays come after a bar, where shown). Sampled rows, rich in hits. Any-hit rate of the full collection: about 4%.

COc1cccc(C2C(C#N)=C(N)N(N(C)C)C3=C2C(=O)CC(C)(C)C3)c1OC (stereo not drawn)	none
CCN1C(=O)CSC1=Nc1ccc(OC)cc1	none
N/C(=N\OC(=O)CC1CCCCC1)c1ccc(Br)cc1	none
COc1ccc(CC(=O)NC(=S)Nc2cccc(C)c2)cc1	TIM10 inh 47, tim23-1 inh 62, tim10-1 inh 46 (no result: NALP1 inh) | tim10-1 conf 29 | tim10 confirm 36 | tim23-1 confirm 46
O=c1oc(Cl)c(Cl)c2ccccc12	tim23-1 inh 64, tim10-1 inh 45 (no result: NALP1 inh) | tim10-1 conf inactive | tim23-1 confirm 88
CCOC(=O)C1=C(SCC)c2cc3c(n2C1=O)CCCC3	TIM10 inh 58.6, tim23-1 inh 59.0, tim10-1 inh 65.2 | tim10-1 conf 48.1 | tim10 confirm inactive | tim23-1 confirm 60.9
C=CCn1c(SCC(=O)NCC2CCCO2)nc2sc(CC)cc2c1=O (stereo not drawn)	none (no result: NALP1 inh)
COC(=O)c1cc(NC(=O)c2cccnc2)cc(C(=O)OC)c1	none
Nc1nc(-c2ccc3c(c2)CCCC3)cs1	tim23-1 inh 51.5, tim10-1 inh 59.0 | tim10-1 conf 44.5 | tim23-1 confirm 53.7
O=C(CCC1CCCCC1)Nc1cccnc1	none
Cc1ccc2c(c1)NC(c1cccs1)C1=C(CC(C)(C)CC1=O)N2 (stereo not drawn)	none
O=C(CSC1=NS(=O)(=O)c2cc(F)ccc2N1)NCc1ccccc1	none (no result: NALP1 inh)
C=CCn1c(=O)n2ncnc2c2c3c(sc21)CCCC3	none (no result: NLRP3 yeast inh, TIM10 inh, tim23-1 inh, tim10-1 inh)
CCOc1ccccc1N1CC(C(=O)N(C)Cc2cccnc2)CC1=O (stereo not drawn)	none
COc1ccc2c(c1)CC(N1CCN(C)CC1)c1cc(OC)ccc1S2 (stereo not drawn)	none (no result: NALP1 inh)
CC(OC(=O)c1ccccc1NCCO)C(=O)NC1CCCCC1C (stereo not drawn)	none (no result: NALP1 inh)
O=[N+]([O-])c1ccc(Sc2ncccn2)c([N+](=O)[O-])c1	tim23-1 inh 53, tim10-1 inh 42 | tim10-1 conf 50 | tim23-1 confirm 40
CC(=O)c1ccc(N(C(=O)c2csnn2)C(C(=O)NC2CCCC2)c2ccccc2)cc1 (stereo not drawn)	none
Nc1nnc(SCCCC(=O)c2ccc(F)cc2)s1	none
CC(Oc1cccc2cccnc12)C(=O)N/N=C/c1ccccc1 (stereo not drawn)	none
N/C(Cc1ccc(Cl)cc1Cl)=N\OC(=O)c1ccccc1	TIM10 inh 86.4, tim10-1 inh 65.1 | tim10-1 conf inactive | tim10 confirm 84.5
O=C1C=CC(=O)N1N(c1ccccc1)c1ccccc1	NALP1 inh 105, TIM10 inh 54, tim23-1 inh 55, tim10-1 inh 65 | tim10-1 conf 67 | tim10 confirm 61 | tim23-1 confirm 47
COc1ccc(/C(N)=N/OC(=O)CN(C)S(=O)(=O)c2ccc(C)cc2)cc1	none (no result: NLRP3 yeast inh, TIM10 inh, tim23-1 inh, tim10-1 inh)
Cc1ccnc(NC(=O)c2ccc([N+](=O)[O-])o2)c1	TIM10 inh 55, tim23-1 inh 61, tim10-1 inh 64 | tim10-1 conf 59 | tim10 confirm inactive | tim23-1 confirm 76
N#Cc1cc(N)ccc1Sc1ccc(Cl)cc1	tim23-1 inh 69, tim10-1 inh 55 | tim10-1 conf 31 | tim23-1 confirm 48
COc1ccc(-c2cn3cc(C)ccc3n2)cc1OC	TIM10 inh 67.4, tim10-1 inh 49.9 | tim10-1 conf 42.9 | tim10 confirm 59.7
CCc1ccc(-c2cc(C(=O)Nn3cnnc3)c3ccccc3n2)cc1	tim23-1 inh 53, tim10-1 inh 54 | tim10-1 conf 36 | tim23-1 confirm 40
CC1CC(C)CN(C(=O)CSc2nc(N)cc(=O)[nH]2)C1 (stereo not drawn)	none
Cn1nc(C(=O)Nc2cccc(S(=O)(=O)N3CCCC3)c2)c2ccccc2c1=O	none (no result: NALP1 inh)
COc1ccc(-n2c(SCC(=O)N/N=C/c3ccccc3OCC(=O)O)nc3ccccc3c2=O)cc1	none (no result: NALP1 inh)
C[C@@H]1C=CC(=O)O[C@@H]1c1ccc(Cl)cc1	TIM10 inh 43, tim23-1 inh 56, tim10-1 inh 45 | tim10-1 conf 41 | tim10 confirm 41 | tim23-1 confirm 40
Cc1ccc(C(=O)N2CCNC(=O)C2CC(=O)Nc2ccccc2)cc1 (stereo not drawn)	none
CCN1C(=O)/C(=C\N(C(C)=O)c2ccccc2)OC1=S	TIM10 inh 61.2, tim23-1 inh 69.9, tim10-1 inh 49.2 | tim10-1 conf 56.6 | tim10 confirm 57.5 | tim23-1 confirm 57.0
CN(CC(=O)Nc1ccccc1C(F)(F)F)C(=O)CN1C(=O)C2CCCCC2C1=O (stereo not drawn)	none (no result: NALP1 inh)
Cc1cc(C)cc(NC(=S)Nc2ccc(Cl)c(Cl)c2)c1	TIM10 inh 43, tim23-1 inh 79, tim10-1 inh 62 | tim10-1 conf 56 | tim10 confirm 37 | tim23-1 confirm 75
CCOC(=O)Cn1cnc2c(cnn2-c2ccc(OC)cc2)c1=O	none
CCn1c(C(=O)NC(C)c2ccc3c(c2)OCCO3)cc2sccc21 (stereo not drawn)	tim23-1 inh 52.7, tim10-1 inh 43.9 | tim10-1 conf 31.6 | tim23-1 confirm 46.0
COC(=O)c1cc(NC(=O)c2ccccc2)c(=O)oc1C	none
CC(C)(C)Nc1c([N+](=O)[O-])c(=O)sc2ccccc12	TIM10 inh 59.6, tim23-1 inh 71.3, tim10-1 inh 54.6 | tim10-1 conf 52.8 | tim10 confirm 48.6 | tim23-1 confirm 68.6
Cc1ccc(CNC(=O)c2ccc([N+](=O)[O-])o2)cc1	TIM10 inh 67, tim23-1 inh 64, tim10-1 inh 62 | tim10-1 conf 57 | tim10 confirm 40 | tim23-1 confirm 54
CC(=O)Nc1cccc(NC(=O)c2cc([N+](=O)[O-])ccc2N2CCCCC2)c1	none (no result: NALP1 inh)
CC(C)Cc1nc(N2CCN(C(=O)C(C)C)CC2)c(C#N)c2c1CCC2	none
CCOC(=O)c1[nH]c(C=O)c(C(=O)OCC)c1C	TIM10 inh 67, tim23-1 inh 76, tim10-1 inh 60 | tim10-1 conf 50 | tim10 confirm 55 | tim23-1 confirm 80
O=S(=O)(c1cccc(-c2nc3ccccc3s2)c1)N1CCCC1	TIM10 inh 44, tim10-1 inh 48 | tim10-1 conf 34 | tim10 confirm 42
CCSc1nc2ccccc2n1C(=O)/C=C\c1ccc(OC)c(OC)c1	TIM10 inh 52.2, tim10-1 inh 64.9 | tim10-1 conf 55.9 | tim10 confirm inactive
CCS(=O)(=O)n1nc(-c2ccc(Cl)cc2)nc1SCc1ccccc1	tim23-1 inh 62, tim10-1 inh 40 | tim10-1 conf inactive | tim23-1 confirm 57
Cc1ccc(/C=C/C(=O)NC2CCCCCCC2)o1	TIM10 inh 46, tim23-1 inh 52, tim10-1 inh 55 | tim10-1 conf 57 | tim10 confirm 38 | tim23-1 confirm 58

Screens: PubChem, Sanford-Burnham Center for Chemical Genomics
